Measurements: publication PMC4336329 (PLoS ONE, 2015)
In all, about 310,000 compounds went through this assay and about 2,200 (0.71%) showed an effect of 50% or more. The effect is printed as a negative number. For the sample, strong results were picked, then their nearest neighbours and some compounds at random.

molecular target: human ether-à-go-go-related gene (hERG) potassium channel (human, UniProt Q12809); assay: primary screen, population patch clamp on CHO cells stably expressing hERG; higher = less effect of the substance
Sequence (Q12809 whole entry, looked up): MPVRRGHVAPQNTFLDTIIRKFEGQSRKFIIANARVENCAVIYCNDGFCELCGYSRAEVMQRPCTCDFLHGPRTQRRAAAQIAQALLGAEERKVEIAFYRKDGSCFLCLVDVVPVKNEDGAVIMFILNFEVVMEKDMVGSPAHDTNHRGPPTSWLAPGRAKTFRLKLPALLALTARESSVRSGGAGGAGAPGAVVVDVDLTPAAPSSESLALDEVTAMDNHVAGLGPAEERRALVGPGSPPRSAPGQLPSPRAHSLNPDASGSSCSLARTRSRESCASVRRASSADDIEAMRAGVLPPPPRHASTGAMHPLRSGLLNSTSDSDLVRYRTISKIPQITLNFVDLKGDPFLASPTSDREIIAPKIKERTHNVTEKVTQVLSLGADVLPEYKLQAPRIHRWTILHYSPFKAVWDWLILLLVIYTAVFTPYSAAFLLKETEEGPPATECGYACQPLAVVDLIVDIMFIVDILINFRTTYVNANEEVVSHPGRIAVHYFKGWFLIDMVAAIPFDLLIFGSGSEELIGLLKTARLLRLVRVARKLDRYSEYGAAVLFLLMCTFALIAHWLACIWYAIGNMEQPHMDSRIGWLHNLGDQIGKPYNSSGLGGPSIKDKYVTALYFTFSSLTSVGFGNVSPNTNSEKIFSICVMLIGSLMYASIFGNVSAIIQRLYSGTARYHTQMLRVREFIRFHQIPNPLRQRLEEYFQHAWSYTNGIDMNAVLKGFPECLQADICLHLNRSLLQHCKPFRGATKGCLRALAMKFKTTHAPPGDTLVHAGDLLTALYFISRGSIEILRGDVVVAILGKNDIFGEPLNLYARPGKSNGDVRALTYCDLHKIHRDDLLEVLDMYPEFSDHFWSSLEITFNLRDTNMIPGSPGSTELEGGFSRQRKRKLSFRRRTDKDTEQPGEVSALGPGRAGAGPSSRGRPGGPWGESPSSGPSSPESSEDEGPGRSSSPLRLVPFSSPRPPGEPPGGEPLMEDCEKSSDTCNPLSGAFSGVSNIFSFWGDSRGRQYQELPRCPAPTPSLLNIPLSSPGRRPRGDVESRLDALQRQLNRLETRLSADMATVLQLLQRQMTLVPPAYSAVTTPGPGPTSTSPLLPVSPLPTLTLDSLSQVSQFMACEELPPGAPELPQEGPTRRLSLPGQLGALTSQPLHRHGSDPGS

Point of comparison: `COc1ccccc1C(=O)Nc1ccnn1C1CCN(CCC(C)c2ccc(C)o2)CC1` (stereo not shown), “hERG current change (%, negative = inhibition) at 1uM” value -88.2%. Against it:
- COc1ccccc1N1CCN(S(=O)(=O)c2cc(Br)cnc2N)CC1 — higher, 15.3%
- CCN(CC)CCN1C(=O)c2ccccc2NC1c1ccc(F)cc1 (stereo not shown) — higher, -30.5%
- CCN(CC)CCN1C(=O)c2ccccc2NC1c1ccc(Br)cc1 (stereo not shown) — higher, -82.8%
- CCN(CC)CCN1C(=O)c2ccccc2NC1c1ccc(C)cc1 (stereo not shown) — higher, -48.3%
- CCOC(=O)c1c(NC(=O)CN2CCOCC2)sc2c1CC(C)(C)OC2 — higher, 11.7%
- NS(=O)(=O)c1ccc(CCNc2nc(CN3CCOCC3)nc3sc4c(c23)CCC4)cc1 — higher, 3.28%
- Cc1nc(NCCc2ccc(S(N)(=O)=O)cc2)c2c3c(sc2n1)CCC3 — higher, 11.8%
- NS(=O)(=O)c1ccc(CCNc2nc(CN3CCCCC3)nc3sc4c(c23)CCC4)cc1 — higher, -53%
- Cc1cccc(C)c1NC(=O)CNC(=O)c1ccc(N2CCCC2)c([N+](=O)[O-])c1 — higher, -2.53%
- O=C(Nc1ccnn1C1CCN(C2CCC2)CC1)c1ccccc1Cl — higher, -28.4%
- O=C(Nc1ccnn1C1CCN(CCCc2ccccc2)CC1)c1ccccc1Cl — higher, -87.3%
- COc1ccccc1C(=O)Nc1ccnn1C1CCN(C(C)CSC)CC1 (stereo not shown) — higher, -10.6%
- O=C(Nc1ccnn1C1CCN(CCCc2ccccc2)CC1)c1ccccc1 — higher, -70.9%
- CSCCCN1CCC(n2nccc2NC(=O)CCCc2ccccc2)CC1 — higher, -28.5%
- Cc1ccccc1CN1CCC(n2nccc2NC(=O)CCCc2ccccc2)CC1 — higher, 7.05%
- O=C(Nc1ccnn1C1CCN(C2CCC2)CC1)c1ccccc1 — higher, 16.6%
- Cc1ccccc1C(=O)Nc1ccnn1C1CCN(CCCc2ccccc2)CC1 — higher, -84.5%
- COc1ccc(C(=O)Nc2ccnn2C2CCN(CCC(C)c3ccc(C)o3)CC2)cc1 (stereo not shown) — higher, -18%
- Cc1ccccc1C(=O)Nc1ccnn1C1CCN(Cc2ccccn2)CC1 — higher, -14.6%
- COc1ccc(-c2cc(C(=O)NCCc3ccc(S(N)(=O)=O)cc3)c3ccccc3n2)cc1 — higher, 11.6%
- O=C(OCC(=O)N1CCOCC1)c1cnc(Cl)c(Cl)c1 — higher, -0.0536%
- CCCCN=C(C)C1=C(O)CSC1=O — higher, 15.8%
- CCN(c1ccccc1)S(=O)(=O)c1ccc(F)cc1 — higher, 8.48%
- O=C(OCc1nnc(-c2ccc(Br)cc2)o1)c1ccco1 — higher, -3.17%
- CS(=O)(=O)N(CC(=O)Nc1cccc(F)c1)Cc1ccccc1 — higher, 20.1%
- COc1ccccc1-n1c(O)c(/C=C2\C=Nc3ccccc32)c(=O)[nH]c1=O — higher, 11.9%
- Cc1cc(C)nc(-n2nc(C)cc2NC(=O)c2cccc(S(=O)(=O)N(C)C)c2)n1 — higher, 8.89%
- COc1ccccc1C(=O)Nc1ccnn1C1CCN(CCCc2ccccc2)CC1 — higher, -88.1%
- COc1ccccc1C(=O)Nc1ccnn1C1CCN(C)CC1 — higher, 4.47%
- COc1ccccc1CN1CCC(n2nccc2NC(=O)CCc2ccccc2)CC1 — higher, 7.89%
- CC1=C(C(N)=O)C(c2ccc(Br)cc2)n2nc(CCCO)nc2N1 (stereo not shown) — higher, 13.1%
- Cc1ccc(N=C2NC(=O)C(CC(=O)O)S2)cc1 (stereo not shown) — higher, 8.56%
- CC(=O)c1ccc(N2CCN(S(=O)(=O)c3csc(C(N)=O)c3)CC2)cc1 — higher, -14.2%
- NC(=O)c1cc(S(=O)(=O)N2CCN(c3ccc([N+](=O)[O-])cc3)CC2)cs1 — higher, -59.3%
- CN(C)S(=O)(=O)N1CCN(c2ccc(Cl)cc2)CC1 — higher, 5.65%
- CN(C)S(=O)(=O)N1CCN(c2ccc([N+](=O)[O-])cc2)CC1 — higher, -60.5%
- CN(C)S(=O)(=O)N1CCN(c2ccccc2)CC1 — higher, -0.132%
- NC(=O)c1cc(S(=O)(=O)N2CCN(c3cccc(Cl)c3)CC2)cs1 — higher, 18.9%
- O=[N+]([O-])c1cc(NS(=O)(=O)c2ccc(Cl)nc2)ccc1Cl — higher, -0.66%
- CCc1ccc2oc(-c3cc(N)ccc3O)nc2c1 — higher, 9.06%
- O=C(O)C1CSC(c2ccccc2)N1C(=O)c1ccco1 (stereo not shown) — higher, 10%
- O=C(/C=C/c1ccc(S(=O)(=O)NCc2ccco2)cc1)N1CCN(c2ccccc2)CC1 — higher, 5.15%
- COc1ccc(C(=O)N/N=C/c2ccc(OC)c(COc3ccc(F)cc3)c2)cc1 — higher, 1.17%
- COc1ccc(/C=N/NC(=O)c2ccncc2)cc1CN1CCOCC1 — higher, 6.59%
- COc1ccc(/C=N\NC(=O)c2ccccc2)cc1COc1ccc(F)cc1 — higher, 4.81%
- COc1ccc(/C=N/NC(=O)c2cccc(Br)c2)cc1CN1CCOCC1 — higher, -38.5%
- COc1ccc(/C=N/NC(=O)c2cccnc2)cc1CN1CCN(c2ccc(F)cc2)CC1 — higher, -0.578%
- COc1ccc(/C=N/NC(=O)c2ccccc2)cc1CN1CCN(c2ccc(F)cc2)CC1 — higher, -62.1%
- COc1ccc(/C=N/NC(=O)c2ccccc2F)cc1CN1CCN(c2ccc(F)cc2)CC1 — higher, -64.4%
- COc1ccc(/C=N\NC(=O)c2ccccc2F)cc1COc1ccc(F)cc1 — higher, 16.6%
- COc1ccc(/C=N/NC(=O)c2ccncc2)cc1CN1CCN(c2ccc(F)cc2)CC1 — higher, -54.2%
- COc1ccc(/C=N/NC(=O)c2ccoc2C)cc1CN1CCN(c2ccc(F)cc2)CC1 — higher, -19.3%
- COc1ccc(C(=O)N/N=C/c2ccc(OC)c(CN3CCN(c4ccc(F)cc4)CC3)c2)cc1 — higher, -83.5%
- COc1ccc(/C=N/NC(=O)c2ccc(C)cc2)cc1CN1CCN(c2ccc(F)cc2)CC1 — higher, -27%
- O=S(=O)(NC1CC1)c1ccc(F)c(F)c1 — higher, 10.1%
- OCCN(Cc1nc(-c2ccc3c(c2)OCO3)no1)Cc1cccs1 — higher, 7.42%
- CC(Oc1cc2oc(=O)c3c(c2cc1Cl)CCC3)C(=O)NCCCN1CCOCC1 (stereo not shown) — higher, 13.3%
- Cc1ccc(CN=C(N)Nc2nc(C)cc(C)n2)cc1.Cl — higher, -19.5%
- CN(Cc1ccc(F)cc1)C(=O)c1ccc(NC(=O)CC2SC(N3CCCC3)=NC2=O)cc1 (stereo not shown) — higher, 8.82%
- COc1ccc(S(=O)(=O)NCC2CCCN(C(=O)c3cccnc3C)C2)cc1 (stereo not shown) — higher, 14%
- COc1ccc2c(ccc[n+]2CC(=O)c2ccc(C)cc2)c1.[Br-] — higher, 8.14%
- COc1ccc(/C=N\NC(=O)c2cc(O)c(O)c(O)c2)cc1CN1CCN(c2ccc(F)cc2)CC1 — higher, 10.4%
- COc1ccc(/C=N/NC(=O)c2ccc(Br)cc2)cc1CN1CCOCC1 — higher, -23.8%
- COc1cc(C(=O)N/N=C/c2ccc(OC)c(CN3CCN(c4ccc(F)cc4)CC3)c2)ccc1O — higher, -52.4%
- CCN(CC(=O)N1CCOCC1)S(=O)(=O)c1ccccc1 — higher, 12.4%
- Cc1ccccc1NC(=O)N1CCC(C(=O)c2ccc(F)cc2)CC1 — higher, 17.6%
- CCOc1ccccc1NC(=O)N1CCC(C(=O)c2ccc(F)cc2)CC1 — higher, 9.5%
- Cc1nc2sccn2c(=O)c1CCN1CCC(=C(c2ccc(F)cc2)c2ccc(F)cc2)CC1 — higher, -65%
- Cc1nc2sccn2c(=O)c1CCN1CCC(=C(c2ccccc2)c2ccc(F)cc2)CC1 — higher, -78.8%
- Cc1nc2ccccn2c(=O)c1CCN1CCC(C(=O)c2ccc(F)cc2)CC1 — higher, -66.2%
- Cc1nc2sccn2c(=O)c1S(=O)(=O)NCCc1ccccc1 — higher, -10.2%
- CCCCc1c(O)nc2sccn2c1=O — higher, 5.53%
- Cc1nc2sccn2c(=O)c1S(=O)(=O)N1CCN(c2ccc(F)cc2)CC1 — higher, -23%
- Cc1nc2sccn2c(=O)c1S(=O)(=O)NCc1ccccc1 — higher, 9.92%
- CC(NCC(=O)Nc1ccccc1C(=O)NC1CC1)c1ccc(F)cc1F (stereo not shown) — higher, 1.42%
- COc1ccccc1N1CCN(S(=O)(=O)c2c(C)sc3ncn(CC(=O)NCCN(C)C)c(=O)c23)CC1 — higher, 10.8%
- Cc1ccc(S(=O)(=O)N2CCN(C(=O)CN3CCCSc4ccccc43)CC2)cc1 — higher, 3.85%
- N/C(=N\N=C\c1ccc(O)cc1O)N[N+](=O)[O-] — higher, 8.72%
- COc1ccc(C(=O)OCc2nnc(-c3ccccc3)o2)cc1S(=O)(=O)N1CCOCC1 — higher, 4.07%
- Cc1cc(=O)[nH]c(SCC(=O)NCC2CCCCC2)c1C#N — higher, 16%
- CCOc1ccccc1NC(=O)C(=O)NCCC1=CCCCC1 — higher, 9.84%
- CCCCN(CC)CCCNC(=O)c1ccc(CS(=O)(=O)c2c(Cl)cccc2Cl)o1 — higher, -8.53%
- CN(CCNC(=O)c1ccc(CS(=O)(=O)c2ccc(Br)cc2)o1)CCc1ccccc1 — higher, -42%
- CCCCN(CCCNC(=O)c1ccc(CS(=O)(=O)c2c(Cl)cccc2Cl)o1)Cc1ccccc1 — higher, -30.5%
- CCCN(CCC)CCCNC(=O)c1ccc(CS(=O)(=O)c2c(Cl)cccc2Cl)o1 — higher, -59.1%
- CN(CCNC(=O)c1ccc(CS(=O)(=O)c2c(Cl)cccc2Cl)o1)CCc1ccccc1 — higher, -50.4%
- CC(C)N(CCNC(=O)c1ccc(CS(=O)(=O)c2c(Cl)cccc2Cl)o1)Cc1ccccc1 — higher, -3.94%
